Results taken from PubChem BioAssay AID485317 (Broad Institute, 2010).
Several values for one entry are separate records, joined by “and”; a condition that tells them apart may be missing. Equal entries are not always repeated. The campaign covered roughly 290,000 compounds. About 11,000 (3.8%) were called active. The sample holds actives, similar compounds and a random draw of the others, so the mix is not that of the screen.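 Rule for the calls: active = mean replicate inhibition above about 79%, with every replicate also reaching it (limit read from the data); inconclusive = only one of the two criteria met; inactive = mean below limit and not every replicate reaching it.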

The compounds below were run against FAD-linked sulfhydryl oxidase ALR (Homo sapiens) (UniProt P55789) (assay: ALR-catalysed DTT oxidation blockers – biochemical, H2O2 detection, HRP-luminol luminescence, single point, primary screen (AID 485317)). Conditions: purified ALR, active compounds read high, concentration not given here.
FAD-linked sulfhydryl oxidase ALR (Homo sapiens), sequence (P55789 whole entry, looked up): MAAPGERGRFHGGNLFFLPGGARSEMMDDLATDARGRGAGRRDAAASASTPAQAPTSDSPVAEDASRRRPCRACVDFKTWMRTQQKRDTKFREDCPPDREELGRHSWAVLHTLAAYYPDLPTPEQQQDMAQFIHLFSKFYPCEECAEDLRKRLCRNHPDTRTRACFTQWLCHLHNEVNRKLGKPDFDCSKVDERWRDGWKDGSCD

inhibition, inactive:
O=C(CN1CCCC1)N1CCN(c2ccccc2)CC1 23.5%, Cc1cc(Br)ccc1NC(=O)CN(C)C(=O)CN1C(=O)NC2(CCCC2)C1=O -8.04%, COc1ccc(-c2c(C#Cc3ccccc3)c3ccccc3n2C)cc1 -4.24%, CCCN1CCN(CCCNC(=O)CN2C(=O)COc3ccccc32)CC1 -3.58%, CCOc1ccc(/C=N/Nc2nncc(-c3ccccc3)n2)cc1OC -1.74%, CC1Sc2ccc(C(=O)NCc3ccccc3Cl)cc2NC1=O (stereo not given) -5.05%, COc1cc(S(=O)(=O)N2CCN(C(=O)C3CC3)CC2)ccc1NC(C)=O -5.34%, O=C(NCCc1ccc(Cl)cc1)c1cccc(N2CCCC2=O)c1 2.63%, CCOC(=O)c1ccccc1NC(=O)CSc1nc2ccccc2c(=O)[nH]1 -0.524%, O=C(COc1coc(CN2CCN(c3ccccc3F)CC2)cc1=O)N1CCc2ccccc21 -0.38%, O=C(NCC#CCSc1nnc(-c2cccc3ccccc23)o1)c1cccs1 -4.12%, O=C(Nc1cccc(F)c1)c1cc(-c2ccco2)nc2ccccc12 5.76%, Cn1c(CCN2CCCC2)nc2cc(NS(=O)(=O)c3ccccc3)ccc21 -0.934%, c1ccc(-c2cc(-c3ccccc3)[nH]n2)cc1 -15.4%, CN(Cc1cccs1)C(=O)CN1C(=O)c2ccccc2S1(=O)=O 1.6%, CC(Oc1ccc(F)cc1)C(=O)Nc1cc(S(=O)(=O)N2CCOCC2)ccc1N1CCN(C)CC1 (stereo not given) 24.9%, CC1CCCCC12NC(=O)N(CC(=O)N1CCN(c3ccccc3)CC1)C2=O (stereo not given) 33.6%, Cc1ccc(NC(=O)C2CCC(C(C)(C)C)CC2)cc1S(=O)(=O)N1CCOCC1 (stereo not given) -0.467%, Cn1nnnc1SCC(=O)Nc1cccc(S(=O)(=O)N2CCCCC2)c1 -1.39%, O=C1CCc2cc(S(=O)(=O)Nc3ccc(C(F)(F)F)cc3)cc3c2N1CC3 -0.668%, Cc1ccnc(N2CCCC(C(=O)NC3CC3)C2)n1 (stereo not given) 1.74%, Cc1cc(NC(=O)COc2ccc(Cl)cc2Cl)n(CCC#N)n1 -11.3%, Cc1ccc(NC(=O)CSCC(=O)NC2CCCCC2)cc1 -3.3%, CCOC(=O)Cc1csc(NC(=O)CSc2nnc(-c3cccnc3)n2Cc2ccco2)n1 -5.11%, COCCn1c(SCC(=O)N2CCCCCC2)nc2c(c1=O)SCC2 -0.691%, O=C(c1ccncc1)N1CCN(S(=O)(=O)c2cc(C(F)(F)F)cc(C(F)(F)F)c2)CC1 -17.2%, O=C(COC(=O)Cc1ccccc1F)NNC(=O)c1ccc(Cl)cc1 0.881%, O=C(NN=Cc1ccc(N2CCOCC2)cc1)c1cc2ccccc2cc1O 11.6%, O=C(COC(=O)c1cccs1)Nc1ccccc1Cl 2.46%, Cc1cccc(C)c1-n1c(C)cc(/C=C2\C(=O)NN(c3ccccc3)C2=O)c1C 21.8%, CCn1c(CSCc2c(Cl)cccc2Cl)n[nH]c1=S 67.9%, O=C(COC(=O)C1CC2CCCC(C1)C2=O)NC(=O)c1ccccc1 (stereo not given) 1.09%, CCOC(=O)c1sc2nc(C)[nH]c(=O)c2c1C -7.28%, O=C(CN1CCN(c2cccc(Cl)c2)CC1)Nc1ccc(S(=O)(=O)N2CCOCC2)cc1 -14.5%, CCCCn1c(N)c(N(CC(C)C)C(=O)CN(C)S(=O)(=O)c2ccc(F)cc2)c(=O)[nH]c1=O -15.2%, CN(C(=O)CSc1cccc[n+]1[O-])C1CCCCC1 -8.28%, CCn1c(CNS(=O)(=O)c2ccc(Cl)cc2)n[nH]c1=S 21.4%, CC(NC(=O)C(C)(C)C)C(c1cccs1)N1CCN(Cc2ccccc2)CC1 (stereo not given) -4.94%, CS(=O)(=O)c1ccc(C(=O)OCC(=O)NNC(=O)COc2ccc(Cl)cc2)cc1 -1.94%, C=CCn1c(P(C)(=O)O)nc2ccccc21 -17.7% and -5.83%, O=C(Oc1ccc(-c2nnco2)cc1)c1ccc(F)c(S(=O)(=O)N2CCOCC2)c1 -0.68%, CC(=O)c1c(C)[nH]c(C(=O)COC(=O)c2cccs2)c1C -7.6%, Cc1c(O)c(C)c2c(c1O)C(=O)C[C@@H](c1ccccc1)O2 2.46%, Cc1ccc(S(=O)(=O)N2CCCCC2)cc1NC(=O)CCNC(=O)c1ccccc1 -5.33%, COc1ccc(NC(=O)C2CCC(CNc3c(N4CCCCC4)c(=O)c3=O)CC2)c(OC)c1 (stereo not given) -10.1%, CCOc1ccccc1NC(=O)C1CCC(CNc2c(N3CCOCC3)c(=O)c2=O)CC1 (stereo not given) -8.1%, FC(F)(F)c1nnc2sc(-c3ccco3)nn12 -7.15%, O=C1N[C@H](Cc2ccccc2)C(=O)N[C@H]1Cc1cn(S(=O)(=O)c2ccccc2)c2ccccc12 -2.64%, CC1CCN(C(=O)c2ccc(CSc3ccc(Cl)cc3)cc2)CC1 -6.8%, Cc1ccc(NC(=O)C(C)OC(=O)Cc2c[nH]c3ccccc23)cc1S(=O)(=O)N1CCOCC1 (stereo not given) -3.03%, NC(=O)c1oc2ccccc2c1NC(=O)Cc1ccccc1 -7.38%, COc1ccc(C(=O)N2CCN(c3ncccn3)CC2)cc1S(=O)(=O)N1CCOCC1 -2.44%, O=C(c1cc2ccccc2o1)N1CCN(S(=O)(=O)c2ccc(Cl)s2)CC1 -0.962%, CN(C)C(CNC(=O)CCCOc1ccccc1)c1ccco1 (stereo not given) 3.18%, Cc1csc(NC(=O)CSc2ccc(-c3ccc(F)cc3)nn2)n1 -12.2%, N#C/C(=C(/O)Cc1cccc2ccccc12)c1nc2ccccc2s1 4.12%, CC(=O)c1ccc(NC(=O)c2sc3nc4n(c(=O)c3c2C)CCCCC4)cc1 -6.68%, CC1=NNC(=O)C1CCC(=O)N/N=C\c1ccc(Cl)c(Cl)c1 (stereo not given) 56.7%, CCN(CC)C(=O)C(=O)Nc1cccc(Br)c1 3.75%, COc1ccc(CCNc2cc(N3CCN(C(=O)c4ccccc4OC)CC3)ccc2[N+](=O)[O-])cc1OC -7.83%, COc1ccc(Br)cc1CN(C)C(=O)C1CC(=O)N(C2CCCC2)C1 (stereo not given) -9.84%, C=CCn1c(CSc2nc3ccccc3s2)nnc1SCC(=O)NCc1ccco1 60.8%, O=C1c2ccccc2C(=O)N1CCC#Cc1ccc2cc(C3(O)CCCCC3)oc(=O)c2c1 -19.8%, CCc1nnc(NC(=O)CSc2nnc(Cc3ccccc3)n2-c2ccc(OC)cc2)s1 -14.6%, C[C@H](CO)N1C[C@H](C)[C@@H](CN(C)C(=O)NC2CCCCC2)Oc2ccc(NC(=O)c3ccncc3)cc2C1=O -4.41%, O=[N+]([O-])c1ccc(S(=O)(=O)Nc2cccc(-c3ccc(N4CCCC4)nn3)c2)cc1 0.216%, CCOc1ccccc1Nc1nnc(SCC(=O)NCC2CCCO2)s1 (stereo not given) 1.03%, CCOC(=O)c1c(-c2ccc(-c3ccccc3)cc2)csc1NC(=O)CCC(=O)O 60.9%, COc1ccc(Cl)cc1C(=O)Nc1ccc(N(C)C(C)=O)cc1 -1.72%, COc1cc(OC)c(C(=O)Nc2ccccc2-c2ccccc2)cc1OC -1.64%, Cc1ccccc1SCC(=O)OCC(=O)N1CC(=O)Nc2ccccc21 -7.18%, COc1ccc(-n2ncc3c(SCC(=O)NNC(C)=O)ncnc32)cc1 -1.15%, Cc1ccc(-n2ncc3c(=O)[nH]cnc32)c(C)c1 -6.83%

inhibition, active:
COc1ccc(N2C(=O)CC(Sc3n[nH]c(-c4ccc(C)cc4)n3)C2=O)cc1 (stereo not given) 98.9%, Oc1ccc(-c2onc3ccc(Cl)cc23)cc1 81%, O=C(O)c1cccc(NC(=S)N/N=C/c2c[nH]c3ccccc23)c1 98.2%, COc1ccc(-c2nn(-c3ccccc3)cc2CN2CCCO2)c(F)c1 83.5%, O=C(Cn1nc(Cc2cccnc2)c2ccccc2c1=O)NCC1CCCO1 (stereo not given) 98%, CCOC(=O)c1sc2nc(CSCC(=O)OCc3ccc(C(=O)OC)o3)[nH]c(=O)c2c1C 91.5%, CN(CC(=O)NC1CCCCC1)S(=O)(=O)c1cccc2cccnc12 89.5%, C=C1c2cc(CC)ccc2NC(=O)N1c1ccc(C)cc1 96.2%, C=CCn1c(SCc2cccc(F)c2)nc2cc(C(=O)N3CCC(C(N)=O)CC3)ccc2c1=O 82.8%, O=C(CSc1nc2[nH]c(=O)[nH]c(=O)c2s1)Nc1cccc(F)c1 98.7%, O=C1c2ccccc2NC(c2ccc(-c3cccc(Cl)c3)o2)N1O (stereo not given) 95.9%, O=C1CC(NNc2ccccc2)C(=O)N1c1cccc(Cl)c1 (stereo not given) 98%, Cc1ccc(N2CCN(c3ccc(C)cc3)C2c2ccccn2)cc1 86.9%, CCOc1cc(/C=N/NC(=O)CN2CCCCC2)ccc1O 98.9%, Cc1cccc(N2CC(C(=O)Nc3ccccc3N3CCCC3)CC2=O)c1C (stereo not given) 98.4%, Cc1cc(N/N=C/c2ccccc2F)c2ccccc2n1 98.4%, CCN(CCNC(=O)C1=C(C)C(=O)OC12CCC(C)CC2)c1ccccc1 (stereo not given) 98.4%, Oc1c(C(c2cccs2)N2CCN(c3ccc(F)cc3)CC2)sc2ncnn12 (stereo not given) 95.5%, CCCCOC(=O)CNc1nnc(SCC(=O)OCC)[nH]c1=O 100%, COC(=O)c1c(-c2ccc(C)cc2)csc1N 97.8%, COc1cc(OC)c(C(=O)Nc2ccc(N(C)C)cc2)cc1OC 99.6%, COC(=O)CSc1ncnc2c1cnn2-c1ccc(C)cc1C 96.9%
